Measured values from publication PMC11996681, “Interfacial water confers transcription factors with dinucleotide specificity”.

Experiments:
Experiment in all cases: HT-SELEX; SELEX buffer: 10.4 mM Tris-HCl pH 7.5, 51.4 mM NaCl, 1.4 mM MgCl2, 4% glycerol, 100 uM EGTA, 0.7 mM DTT, 3.7 ug/ml poly-dI-dC, 1.4 uM ZnSO4; room temperature (2); high values mean tight binding
Settings in all cases: protein: recombinant; dsDNA, one strand shown
[1] = target: BARHL2 DBD ctrl (unmutated, SELEX) (human, UniProt Q9NY43 227-293)
Sequence of BARHL2 DBD ctrl (unmutated, SELEX) (Q9NY43 227-293, stated change not applied): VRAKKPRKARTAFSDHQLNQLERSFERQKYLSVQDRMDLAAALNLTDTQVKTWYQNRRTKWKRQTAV

[2] = target: BARHL2 DBD T278I/T285N (HMX3) (human, UniProt Q9NY43 227-293, T278I;T285N)
Sequence of BARHL2 DBD T278I/T285N (HMX3) (Q9NY43 227-293 T278I/T285N): as the sequence (Q9NY43 227-293, stated change not applied) above, with T52I, T59N counted along it

BARHL2 DBD T278V (EMX1) = BARHL2 DBD T278V (EMX1) (human, UniProt Q9NY43 227-293, T278V)
Sequence of BARHL2 DBD T278V (EMX1) (Q9NY43 227-293 T278V): as the sequence (Q9NY43 227-293, stated change not applied) above, with T52V counted along it

[3] = target: BARHL2 DBD T278I (NKX1.2) (human, UniProt Q9NY43 227-293, T278I)
Sequence of BARHL2 DBD T278I (NKX1.2) (Q9NY43 227-293 T278I): as the sequence (Q9NY43 227-293, stated change not applied) above, with T52I counted along it

BARHL2 DBD T285M (NANOG) = BARHL2 DBD T285M (NANOG) (human, UniProt Q9NY43 227-293, T285M)
Sequence of BARHL2 DBD T285M (NANOG) (Q9NY43 227-293 T285M): as the sequence (Q9NY43 227-293, stated change not applied) above, with T59M counted along it

[4] = target: BARHL2 DBD T278N/T285I (PBX1) (human, UniProt Q9NY43 227-293, T278N;T285I)
Sequence of BARHL2 DBD T278N/T285I (PBX1) (Q9NY43 227-293 T278N/T285I): as the sequence (Q9NY43 227-293, stated change not applied) above, with T52N, T59I counted along it

[5] = target: BARHL2 DBD T278V/T285A (ALX4) (human, UniProt Q9NY43 227-293, T278V;T285A)
Sequence of BARHL2 DBD T278V/T285A (ALX4) (Q9NY43 227-293 T278V/T285A): as the sequence (Q9NY43 227-293, stated change not applied) above, with T52V, T59A counted along it

[6] = target: BARHL2 DBD T278I/T285M (HOXA3) (human, UniProt Q9NY43 227-293, T278I;T285M)
Sequence of BARHL2 DBD T278I/T285M (HOXA3) (Q9NY43 227-293 T278I/T285M): as the sequence (Q9NY43 227-293, stated change not applied) above, with T52I, T59M counted along it

[7] = target: BARHL2 DBD T278V/T285M (MEOX2) (human, UniProt Q9NY43 227-293, T278V;T285M)
Sequence of BARHL2 DBD T278V/T285M (MEOX2) (Q9NY43 227-293 T278V/T285M): as the sequence (Q9NY43 227-293, stated change not applied) above, with T52V, T59M counted along it

[8] = target: BARHL2 DBD T278I/T285A (CDX1) (human, UniProt Q9NY43 227-293, T278I;T285A)
Sequence of BARHL2 DBD T278I/T285A (CDX1) (Q9NY43 227-293 T278I/T285A): as the sequence (Q9NY43 227-293, stated change not applied) above, with T52I, T59A counted along it

[9] = target: BARHL2 DBD T278I/T285S (DLX1) (human, UniProt Q9NY43 227-293, T278I;T285S)
Sequence of BARHL2 DBD T278I/T285S (DLX1) (Q9NY43 227-293 T278I/T285S): as the sequence (Q9NY43 227-293, stated change not applied) above, with T52I, T59S counted along it

[10] = target: BARHL2 DBD T278N/T285Q (SIX6) (human, UniProt Q9NY43 227-293, T278N;T285Q)
Sequence of BARHL2 DBD T278N/T285Q (SIX6) (Q9NY43 227-293 T278N/T285Q): as the sequence (Q9NY43 227-293, stated change not applied) above, with T52N, T59Q counted along it

BARHL2 DBD T285A (LBX1) = BARHL2 DBD T285A (LBX1) (human, UniProt Q9NY43 227-293, T285A)
Sequence of BARHL2 DBD T285A (LBX1) (Q9NY43 227-293 T285A): as the sequence (Q9NY43 227-293, stated change not applied) above, with T59A counted along it

[11] = target: BARHL2 DBD T278I/T285V (HOXB13) (human, UniProt Q9NY43 227-293, T278I;T285V)
Sequence of BARHL2 DBD T278I/T285V (HOXB13) (Q9NY43 227-293 T278I/T285V): as the sequence (Q9NY43 227-293, stated change not applied) above, with T52I, T59V counted along it

[12] = target: BARHL2 DBD T278N/T285R (PKNOX1) (human, UniProt Q9NY43 227-293, T278N;T285R)
Sequence of BARHL2 DBD T278N/T285R (PKNOX1) (Q9NY43 227-293 T278N/T285R): as the sequence (Q9NY43 227-293, stated change not applied) above, with T52N, T59R counted along it

Sequence	binding signal [1] [fold enrichment]	binding signal [2] [fold enrichment]	binding signal (BARHL2 DBD T278V (EMX1)) [fold enrichment]	binding signal [3] [fold enrichment]	binding signal (BARHL2 DBD T285M (NANOG)) [fold enrichment]	binding signal [4] [fold enrichment]	binding signal [5] [fold enrichment]	binding signal [6] [fold enrichment]	binding signal [7] [fold enrichment]	binding signal [8] [fold enrichment]	binding signal [9] [fold enrichment]	binding signal [10] [fold enrichment]	binding signal (BARHL2 DBD T285A (LBX1)) [fold enrichment]	binding signal [11] [fold enrichment]	binding signal [12] [fold enrichment]
TAAGCG	3	2.4	3.2	2.4	3.6	1.4	1.9	2.4	2.7	1.8	1.9	1.6	2.9		
TAATGG	7.8	1.9	7.6	8	6.2	9.1	3.7	8.4	7.6	6.2	8.1	7	4.7	7.7	
TAAGTG	6.2	8.6	5.9	6.1	4.4	2.5	3.7	5	4.4	6.4	6.2	2.6	6.1	4	1.3
TAAATG	12.6	1.9	5.9	5	3.4	3.3	2.2	2.9	3	3.2	4	2	4.1	4.3	
